# Screening data from PubChem.
# CSC inhib: cancer stem cell inhibition; cancer stem cell-like cells viability, luminescence; inhibition, % at 7.5 µM; hit rate 1.1% among 300,000; in the data active means inhibition above about 75%; inconclusive means no clear call, values can overlap the other calls; tested in HMLE shEcad cells
# MPTP block: permeability transition pore inhibition; hit rate 1.4% among 360,000; isolated mouse mitochondria, Ca2+ swelling absorbance, 30 min; inhibition, % at 10 µM; AID 602449;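 active means inhibition of 50% or more, scaled per plate between neutral and stimulator controls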
# NR3A LBD binder: modulators (binders) of human NR3A ligand-binding domain; NR3A LBD differential scanning fluorimetry, Tm shift; 0% = protein alone, 100% = glycine-bound protein; Tm shift relative to glycine control, % at 25 µM; hit rate 2.5% among 340,000;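 active means melting temperature shift of at least 10% of the positive control shift, at one fixed dose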
# Mdm2-MdmX inh: disrupts the human Mdm2-MdmX interaction. O15151+Q00987. SaOS-2 split-luciferase Mdm2/MdmX complementation, luminescence. inhibition, % at 8 µM. hit rate 3% among 330,000. AID 485346;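 active means inhibition of at least 50% at 8 µM in the primary screen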
# Beta cell apopt: beta cell apoptosis inhibition. INS-1E cytokine-induced death, ATP luminescence, 48 h; percent of positive-control rescue, neutral wells zero. protection from apoptosis, % (no concentration beside the values). hit rate 0.8% among 300,000. AID 435005;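 active means Every replicate reaches about 75%, or at least half do and their mean reaches it too, limit read from the data; inconclusive means At least half of replicates reach the limit but their mean does not; inactive means Under half of replicates reach the limit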;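 further: higher means more ATP so stronger rescue from cytokine killing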
# SKKanGAS inh: inhibitors of SKKanGAS S. pyogenes growth in kanamycin (SK-promoter or general growth effect); hit rate 1.3% among 300,000; inhibition, % at 7.5 µM; AID 1662; BacTiter-Glo, 6 h;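 active means mean replicate score, as percent of positive control median, at least 50; inconclusive means mean below 50 but one replicate at or above 50; inactive means mean and every replicate below 50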;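 further: strain carries kanamycin resistance gene driven by streptokinase promoter and grows in 40 µg/ml kanamycin; loss of luminescence reflects streptokinase promoter inhibition or plain growth inhibition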
# Numbers stand for hits; . = inactive; ? = inconclusive; / = no result given. In the library only some 6.9% were active in any assay of this set; here they are far more common.
SMILES,CSC inhib,MPTP block,NR3A LBD binder,Mdm2-MdmX inh,Beta cell apopt,SKKanGAS inh
c1ccc2c3c([nH]c2c1)-c1[nH]ncc1CC3,.,.,30,.,.,.
Oc1ccc(N=Nc2ccc3ccccc3c2)cc1,111,.,24,.,.,.
O=S(=O)(N/N=C/c1c(F)cccc1Cl)c1ccccc1,.,.,10,.,.,.
Cc1ccc(C)c(-n2c(SCC(=O)Nc3nonc3C)nnc2-c2ccoc2C)c1,.,.,.,.,.,.
Oc1[nH]c2ccc(Br)cc2c1N=Nc1ccc(C(F)(F)F)cn1,.,.,20.8,.,.,.
Cc1nn(-c2ccccc2)c(C)c1/C=N/NC(=O)CSc1nnc(SCc2ccccc2Cl)s1,.,.,11.1,.,.,.
CCN(CC)c1ccc(C=Nc2ccc(C)cc2)c(O)c1,.,.,13,.,.,.
COc1ccc(S(=O)(=O)N2CCOCC2)cc1NC(=O)c1cccs1,/,.,.,.,.,/
Clc1ccc(C2=Nn3c(nnc3-c3cc(-c4ccccc4)n[nH]3)SC2)cc1,.,.,.,.,.,.
CCOC(=O)c1cnc(-n2nc(C)cc2C)nc1Nc1ccc(O)cc1,.,.,.,.,118.6,.
COc1ccc(OC)c(NC(=O)CN(C)S(=O)(=O)c2ccc(Cl)cc2)c1,.,.,.,.,.,.
O=C1CCCCC1CCc1ccncc1 (configuration not stated),/,.,.,/,/,/
C[C@@H]1COC(=O)[C@H](CC(=O)OC(C)(C)C)C/C=C\C[C@@H](CC(=O)N[C@H](CO)Cc2ccccc2)C(=O)N1,.,.,.,.,.,/
O=C(Cc1cn(Cc2cccc(Cl)c2)c2ccccc12)N1CCCCCC1,.,.,17,.,.,.
COc1ccc(C2CC(c3ccccc3Cl)=NN2c2ccc(S(N)(=O)=O)cc2)cc1 (configuration not stated),/,.,11,.,/,/
Cc1ccc(C(=O)Nc2nc(-c3cccnc3)cs2)o1,.,.,.,.,.,.
COc1ccc2nc(-c3ccccc3)[nH]c2c1,.,.,.,.,.,.
Cc1noc(C)c1S(=O)(=O)Nc1ccc2c(c1)C(=O)N([C@H](C)CO)C[C@@H](C)[C@@H](CN(C)Cc1ccc3c(c1)OCO3)O2,/,.,.,.,.,/
O=C(c1cccc(-n2cccc2)c1)N1CCN(S(=O)(=O)c2ccccc2Br)CC1,/,.,.,.,/,/
O=C(NNC(=O)c1ccc2c(=O)n3c(nc2c1)CCC3)c1cccc(Cl)c1,.,.,.,.,/,.
COc1ccc(NC(=O)C(c2ccc(C)cc2)N(C)C(=O)CC2NC(=O)NC2=O)cc1 (configuration not stated),.,.,12,.,.,.
COc1cc(OC)cc(C2=Cc3ccccc3C(CC(C)=O)N2c2ccc(C#CC3(N)CCCCC3)cc2)c1 (configuration not stated),/,.,/,/,/,/
Cc1ccc(S(=O)(=O)N2CCN(c3ncccn3)CC2)cc1C,.,.,.,/,.,.
COc1ccc(Cl)cc1C(=O)Nc1ccc(S(=O)(=O)N2CCCC2)cc1,.,.,20,.,.,.
O=C(NNC(=O)c1ccncc1)Nc1ccccc1,.,.,.,.,.,.
SMILES,CSC inhib,MPTP block,NR3A LBD binder,Mdm2-MdmX inh,Beta cell apopt,SKKanGAS inh
COc1cccc(C(=O)N2c3cc(C)ccc3OCC2C(C)(C)C)c1 (configuration not stated),.,.,.,.,.,.
Cc1ccc2c(c1)c1c3n2CCNC3CCC1 (configuration not stated),/,.,.,.,/,.
CC(c1ccco1)N(C(=O)c1ccc(Cl)c([N+](=O)[O-])c1)c1ccccn1 (configuration not stated),.,.,.,.,.,.
Cc1ccccc1-c1cc(-c2ccccc2O)n[nH]1,.,.,.,.,.,55
O=S(=O)(NCCNS(=O)(=O)c1c(F)cccc1F)c1ccc2c(c1)OCCO2,/,.,.,.,.,/
CC(CCN1CCN(c2ccc(F)cc2)CC1)c1ccccc1 (configuration not stated),.,.,.,.,.,.
Cc1ccc(N=C2SC(C(=O)Nc3ccc(OC(F)(F)F)cc3)C(N)=C2C(=O)Nc2c(C)cc(C)cc2C)cc1 (configuration not stated),106,.,35,/,99,/
Cc1cccc(NC(=O)c2nc[nH]c2C(=O)N[C@@H](Cc2ccccc2)C(=O)OCc2ccccc2)c1,.,.,.,.,.,64
CCN(CC)CCCN1CC(O)=C(c2nc3ccccc3s2)C1=N,.,.,18,.,.,.
CCCc1nc2ccccc2c(C(=O)OCC(=O)N2CCc3ccccc32)c1CC,83,.,.,.,.,.
CCn1c(=O)c(C(=O)NNS(=O)(=O)c2ccc(Br)cc2)c(O)c2ccccc21,.,.,.,.,.,.
O=S1(=O)c2ccccc2N=NN1Cc1ccc(Cl)c(Cl)c1,.,/,/,.,.,.
Nc1c(Cl)cc(C2=NCCn3c2c2ccc([N+](=O)[O-])cc2[n+]3[O-])cc1Cl,.,.,.,.,.,67.6
CC1=NN(c2cccc(Cl)c2)C(=O)C1,.,.,11.4,.,.,.
C/C(=N\NC(=O)c1ccccc1NC(=O)c1ccc(Cl)cc1)c1ccncc1,136.4,.,.,.,102.5,75.7
CCCc1ccc(S(=O)(=O)N/N=C(/C)c2ccc3c(c2)OCO3)cc1,.,.,.,.,.,.
COc1ccc(NC(=O)c2n[nH]c(=O)c3ccccc23)cc1S(=O)(=O)N1CCCCC1,.,.,26,.,.,.
Cc1ccn2c(c1)nc(=S)n2C(=O)c1ccco1,.,/,/,.,.,.
Cc1c(C(N)=O)cc([N+](=O)[O-])cc1[N+](=O)[O-],/,.,.,/,/,/
C#CCOc1ccc(Cl)cc1/C=N/O,/,.,.,.,/,.
Cc1nnc(N/N=C/c2ccccc2O)n1N,.,.,.,.,.,.
Nc1nc(-c2ccc3c(c2)CCCC3)c(CC(=O)O)s1,.,.,35,.,.,.
CCCOc1ccc(CC(=O)NNC(=S)Nc2ccccc2)cc1Br,.,.,19,.,.,.
O=C(c1ccc(Br)cc1)c1cc2ccc(O)cc2oc1=O,.,.,.,.,.,.
Clc1ccccc1/C=N/Nc1cc(N2CCOCC2)ncn1,.,.,.,.,.,.
SMILES,CSC inhib,MPTP block,NR3A LBD binder,Mdm2-MdmX inh,Beta cell apopt,SKKanGAS inh
CCCc1ccc(Oc2c(-c3ccc(O)c(C)c3O)n[nH]c2C)cc1,100,.,.,.,.,95
Cc1cccc(/C=C2/S/C(=N/N=C3\CC4CCC3(C)C4(C)C)NC2=O)c1 (configuration not stated),.,.,.,.,.,125
Cc1cc(NC(=O)CN2C(=O)NC(C)(c3ccc(Cl)cc3Cl)C2=O)no1 (configuration not stated),.,.,.,.,.,/
O=C(O)c1ccc(N=Nc2c(O)[nH]c3cc(Cl)ccc23)cc1,.,.,.,.,.,70.1
CNc1ccc(-c2cccc(C(=O)N3CCOCC3)c2)cn1,/,.,/,/,/,/
O=c1c(-n2cncn2)c[nH]n1-c1cccc(Cl)n1,.,.,.,.,.,.
COC(=O)c1ccccc1NC(=O)COC(=O)/C=C/c1cccs1,.,.,11,.,.,/
